# Measurements from PubChem BioAssay (Tox21).
# Inconclusive results are not listed. A call without a number means that no potency is given here. Activity calls are given as the source filed them. The call rests on the fitted dose curve.
# Key:
# [1] = target: Acetylcholinesterase (Homo sapiens) (UniProt P22303); assay: Acetylcholinesterase (AChE) small molecule antagonists: colormetric cell-based qHTS assay (AID 1347395); further: nearly all actives have a fitted effect of over 30% in size; further: potency means the concentration at half of the fitted maximal effect
# Chain of Acetylcholinesterase (Homo sapiens) (P22303 whole entry, looked up): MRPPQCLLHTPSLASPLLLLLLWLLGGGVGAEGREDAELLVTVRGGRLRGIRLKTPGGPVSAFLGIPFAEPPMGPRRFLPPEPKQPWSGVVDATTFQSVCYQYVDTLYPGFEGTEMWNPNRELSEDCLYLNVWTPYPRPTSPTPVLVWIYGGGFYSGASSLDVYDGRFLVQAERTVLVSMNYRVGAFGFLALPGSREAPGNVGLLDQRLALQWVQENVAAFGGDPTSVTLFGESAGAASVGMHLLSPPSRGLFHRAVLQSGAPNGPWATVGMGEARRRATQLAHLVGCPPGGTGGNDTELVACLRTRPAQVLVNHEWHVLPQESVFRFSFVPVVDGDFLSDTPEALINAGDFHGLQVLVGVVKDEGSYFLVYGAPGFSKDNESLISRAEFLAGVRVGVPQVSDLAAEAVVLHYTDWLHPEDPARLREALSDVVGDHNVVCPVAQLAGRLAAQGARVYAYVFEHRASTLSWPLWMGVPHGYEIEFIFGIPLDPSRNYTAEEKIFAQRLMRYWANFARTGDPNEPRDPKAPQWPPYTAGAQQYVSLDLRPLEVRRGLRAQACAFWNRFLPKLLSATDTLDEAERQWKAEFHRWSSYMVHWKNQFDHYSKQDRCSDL
# In short: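 Neuroblastoma line SH-SY5Y supplied the enzyme; cells were preincubated with compound for 30 min at 37 C and 5% CO2. Acetylthiocholine with DTNB was then added for 90 min at 37 C, and thiocholine was measured by colour.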
# [2] = target: Acetylcholinesterase (Homo sapiens) (UniProt P22303); assay: Acetylcholinesterase (AChE) small molecule antagonists: enzyme-based qHTS assay (AID 1347397); details: Potency: AChE enzyme activity inhibition; outcome: AChE enzyme activity inhibition; further: nearly all actives have a fitted effect of over 55% in size
# In short: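 Absorbance-based detection of thiocholine with DTNB served as the read-out. Recombinant human AChE was exposed to compound for 30 min at RT before a 10 min RT incubation with acetylthiocholine.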
# [3] = target: Acetylcholinesterase (Homo sapiens) (UniProt P22303); assay: Acetylcholinesterase (AChE) small molecule antagonists: fluorescence cell-based qHTS assay (AID 1347398); details: Potency: AChE activity; outcome: AChE activity; further: nearly all actives have a fitted effect of over 50% in size
# In short: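 Fluorimetric cell-based assay: intact SH-SY5Y cells, 30 min compound preincubation at 37 C, acetylthiocholine substrate with thiol probe Thiolite Green, 40 min RT development, fluorescence 490/520 nm.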
# [4] = target: Acetylcholinesterase (Homo sapiens) (UniProt P22303); assay: Acetylcholinesterase (AChE) small molecule antagonists: enzyme-based qHTS assay with human liver microsomes (AID 1347399); details: Potency: qHTS inhibition; outcome: qHTS inhibition; further: nearly all actives have a fitted effect of over 60% in size
# In short: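 Recombinant human AChE (50 mU/mL in the enzyme mix) and human liver microsomes (0.25 mg/mL final) were preincubated with compound and NADPH (0.25 mg/mL final) for 30 min at 37 C. Acetylthiocholine/DTNB was then added; thiocholine was read colorimetrically after 10 min at room temperature.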
SMILES,Potency [1],Potency [2],Potency [3],Potency [4]
CC(=O)c1cccc([N+](=O)[O-])c1,inactive,inactive,inactive,inactive
CC(=O)CC(c1ccc([N+](=O)[O-])cc1)c1c(O)c2ccccc2oc1=O (centres undefined),inactive,inactive,inactive,inactive
O=C(O)/C=C(\CC(=O)O)C(=O)O,inactive,inactive,inactive,inactive
CCc1nccnc1C,inactive,inactive,inactive,inactive
CCCC=O,inactive,inactive,inactive,inactive
CC(C)(O)Cc1ccccc1,inactive,inactive,inactive,inactive
CCC1CCCCC1,inactive,inactive,inactive,inactive
CCO[Si](C)(C)OCC,inactive,inactive,inactive,inactive
CCOc1ccccc1O,inactive,inactive,inactive,inactive
CCCCCCCCC(=O)Cl,inactive,inactive,inactive,inactive
Cc1nnc(SCC2=C(C(=O)O)N3C(=O)[C@@H](NC(=O)Cn4cnnn4)[C@H]3SC2)s1,inactive,inactive,inactive,inactive
CCCCCCCCCCCCOC(C)=O,inactive,inactive,inactive,inactive
C/C=C(\C)C(=O)OCC/C=C\CC,inactive,inactive,inactive,inactive
CCCCCCCCCCCCSC,inactive,inactive,inactive,inactive
CCCCCCCC[Si](OCC)(OCC)OCC,inactive,inactive,inactive,inactive
O=C(O)CCCCCCCCCCCBr,inactive,inactive,inactive,inactive
NC(=O)Nc1ccc(Cl)cc1,inactive,inactive,inactive,inactive
CC(CC1c2ccccc2CCc2ccccc21)CN(C)C (centres undefined),inactive,inactive,inactive,inactive
Cc1cccc2nccnc12,inactive,inactive,inactive,inactive
CCCCCCCC/C=C\CCCCCCCC(=O)OCCO,inactive,inactive,inactive,inactive
C#CC(O)CCCCC (centres undefined),inactive,inactive,inactive,inactive
CO[Si](CCCCl)(OC)OC,inactive,inactive,inactive,inactive
COCCOCCOCCOCCOC,inactive,inactive,inactive,inactive

SMILES,Potency [1],Potency [2],Potency [3],Potency [4]
CCC(C)CCCC(C)(C)O (centres undefined),inactive,inactive,inactive,inactive
CC(C)CCOC(=O)c1ccc(N(C)C)cc1,inactive,inactive,inactive,inactive
O=C(Nc1cccc([N+](=O)[O-])c1)c1cc2ccccc2cc1O,inactive,inactive,inactive,inactive
Cc1ccc(C(C)c2ccc(C)c(C)c2)cc1C,inactive,inactive,inactive,inactive
O=C(C(=O)c1ccco1)c1ccco1,inactive,inactive,inactive,inactive
CCOC(=O)c1ccccc1,inactive,inactive,inactive,inactive
OC/C=C/CO,35.5 µM (active),inactive,inactive,inactive
O=C1c2ccccc2C(=O)C1(O)O,inactive,inactive,inactive,inactive
CC(C)COC(=O)c1ccc(O)cc1,inactive,inactive,inactive,inactive
c1ccc2occc2c1,inactive,inactive,inactive,inactive
CCCCCCCCCC(=O)N(C)C,inactive,inactive,inactive,inactive
CCCCc1ccc(N)cc1,inactive,inactive,inactive,inactive
CC(C)(C)C(=O)OCOC(=O)C1N2C(=O)CC2S(=O)(=O)C1(C)C (centres undefined),inactive,inactive,inactive,inactive
CCOc1ccc(NS(=O)(=O)c2ccc(N)cc2)nn1,inactive,inactive,inactive,inactive
COC(=O)c1ccc(I)cc1S(=O)(=O)NC(=O)Nc1nc(C)nc(OC)n1,inactive,inactive,inactive,inactive
CC(C)(C)CC(C)(C)c1ccc(OCCO)cc1,inactive,inactive,inactive,inactive
Cc1ccc(O)cn1,inactive,inactive,inactive,inactive
C=CCOC(=O)COCCC(C)C,inactive,inactive,inactive,inactive
Oc1ccc(-c2ccc(O)cc2)cc1,inactive,inactive,inactive,inactive
CN1CCN(C(=O)C2CCCCC2)CC1,inactive,inactive,inactive,inactive
O=C1CCC(=O)N1,inactive,inactive,inactive,inactive
CC(=O)NC(Cc1ccccc1)C(=O)O (centres undefined),inactive,inactive,inactive,inactive
CC(=O)NC1(c2cccc(F)c2)CCN(CC[C@@]2(c3ccc(Cl)c(Cl)c3)CN(c3ccccc3)C(=O)CO2)CC1,inactive,inactive,inactive,inactive
